Records with an inconclusive call do not appear. More than one record can exist for a structure, and the calls need not agree. Calls of active or inactive are those of the source. How the source made its calls, unless noted: active means hit-call score of the fitted dose curve at least 0.9, where 1 is the maximum; inactive means score below 0.9.

Here are results for 21 molecules from PubChem BioAssay (EPA / NIEHS).

The nature of assay [1]: ACEA_ER_80hr: ACEA Biosciences xCELLigence Real-Time Cell Analysis on Estrogen Receptor Agonism for Proliferation (AID 2282667; active means hit-call score of the fitted dose curve at least 0.9, where 1 is the maximum). Conditions: T47D proliferation, impedance (xCELLigence), 80 h. In short, it runs like this:
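Estrogen-driven proliferation is captured as electrode impedance in T47D cells 80 h after compound addition. Test articles ran at 8 concentrations, 1:4 dilutions from 100 uM final, in two replicate plates.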

The nature of assay [2]: APR_HepG2_CellCycleArrest_24hr: Apredica 24-hour HepG2 Assay for Cell Cycle Arrest (AID 2282905).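 Further: cell cycle arrest scored as ratio of 2N to 4N nuclear DNA content.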 Conditions: imaging, actives raise or lower the signal. In short, it runs like this:
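Step one: dose HepG2 with test compounds, 0.39–200 uM, 0.5% DMSO, 24 hr. Step two: fix, permeabilize, stain nuclei with Hoechst 33342. Step three: image six fields per well at 20x, quantify DNA content, fit bidirectionally relative to DMSO.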

The nature of assay [3]: APR_HepG2_NuclearSize_24hr: Apredica 24-hour HepG2 Assay for Nuclear Size (AID 2282907). As to conditions: high-content imaging, actives raise or lower the signal. The gist of the method:
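After fixation and permeabilization, 24-hr-treated HepG2 cells were stained with Hoechst 33342 and imaged on an ArrayScan (20x). Doses spanned 0.39–200 uM in duplicate. Nuclear diameter changes in either direction were fitted relative to 0.5% DMSO controls.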

The nature of assay [4]: APR_HepG2_MicrotubuleCSK_24hr: Apredica 24-hour HepG2 Assay for Microtubule CSK Stabilty (AID 2282909). Conditions: HepG2 microtubule cytoskeleton imaging, actives raise or lower the signal. The gist of the method:
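Microtubule stability is scored from tubulin immunofluorescence in fixed HepG2 cells imaged at 20x. Cells receive ten compound concentrations up to 200 uM for 24 h; taxol and DMSO serve as positive and negative controls.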

Assay [5] is described as follows: APR_HepG2_MitoticArrest_24hr: Apredica 24-hour HepG2 Assay for Mitotic Arrest (AID 2282910). As to conditions: high-content imaging, actives raise or lower the signal. The gist of the method: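 Treatment lasted 24 hr in the human HepG2 line at 0.39–200 uM, solvent held at 0.5% DMSO. Fixed cells were stained with Hoechst 33342 and anti-phospho-histone H3, imaged at 20x, and analysed by gain- or loss-of-signal fitting against DMSO.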

The nature of assay [6]: APR_HepG2_MitoMembPot_24hr: Apredica 24-hour HepG2 Assay for Mitochondrial Membrane Potential (AID 2282911). Conditions: imaging, actives raise or lower the signal. The gist of the method:
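Mitochondrial dye uptake (MitoTracker Red CMXRos, 250 nM, 30 min pre-fixation) in HepG2 after 24 hr compound exposure, 0.39–200 uM; ArrayScan images at 20x, activity fitted in both directions relative to DMSO.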

Assay [7] can be described thus: APR_HepG2_CellCycleArrest_72hr: Apredica 72-hour HepG2 Assay for Cell Cycle Arrest (AID 2282914). Conditions: high-content imaging, actives raise or lower the signal. The gist of the method: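 Using multiplexed high-content imaging, HepG2 nuclei stained with Hoechst 33342 (2 ug/mL) were analysed for DNA content after fixation and permeabilization. Treatment lasted 72 hr across 0.39–200 uM in duplicate with final DMSO 0.5% v/v; DMSO served as negative control.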

Assay [8] can be described thus: APR_HepG2_CellLoss_72hr: Apredica 72-hour HepG2 Assay for Cell Loss (AID 2282915). As to conditions: high-content imaging. The gist of the method: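 HepG2 cells were exposed for 72 hr to compounds at 0.39–200 uM (ten concentrations, duplicate) in 0.5% v/v final DMSO. Nuclei were stained with Hoechst 33342 after 3.7% formaldehyde fixation, imaged at 20x, and counted; fits bidirectional versus DMSO.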

A short description of assay [9]: APR_HepG2_P-H2AX_72hr: Apredica 72-hour HepG2 Assay for H2AX Phosphorylation (AID 2282916).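 Further: phospho-histone H2A.x immunostain intensity per cell marking DNA damage.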 As to conditions: imaging, actives raise or lower the signal. In short, it runs like this: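 Phospho-H2A.x imaging endpoint in HepG2 after 72 hr compound exposure (0.39–200 uM, duplicate wells). Activity derived by bidirectional curve fitting with DMSO as baseline.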
Assay [10] can be described thus: APR_HepG2_MitoticArrest_72hr: Apredica 72-hour HepG2 Assay for Mitotic Arrest (AID 2282918). As to conditions: high-content imaging, actives raise or lower the signal. The gist of the method: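 Using high-content imaging of fixed HepG2 cells, phospho-histone H3 signal was measured following a 72 hr incubation with ten-point compound dilutions up to 200 uM. DMSO served as the negative control and baseline for bidirectional curve fitting.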

In the case of `CCOP(=O)(CN(CCO)CCO)OCC`, in assay [1], the call was inactive.

`O=C(O)C(F)(F)C(F)(F)C(F)(F)C(F)(F)C(F)(F)C(F)(F)F`: the outcome in assay [2], in assay [3], in assay [4], in [5], in assay [6] and in assay [7] was inactive. In addition, the AC50 is 14.5 µM (active) in assay [8], 13.6 µM (active) in [9] and 8.69 µM (active) in assay [10].

Consider `COC[C@H](C)N(C(=O)CCl)c1c(C)csc1C`, for which, in assay [1], the outcome was inactive.

Turning to `O=C(O)C(Cl)(Cl)Cl`, the outcome in [2], in assay [3], in assay [4], in [5], in assay [6] and in [7] was inactive. The molecule was called inactive in assay [8], in [9] and in assay [10]. Also, the AC50 in assay [6] is 101 µM (active); in [7] it was 171 µM (active); in assay [8] it was 110 µM (active); in assay [10], 114 µM (active).

In the case of `CN(C)N=O`, the result in assay [2], in assay [3], in [4], in [5], in assay [6] and in assay [7] was inactive. Further, the molecule was called inactive in assay [8], in [9] and in assay [10].

Consider `CCCCCCCCc1ccc(O)cc1`, for which the result in [2], in [4], in [6] and in assay [9] was inactive. The AC50 in assay [3] was 103 µM (active); in assay [5], 77.2 µM (active); in [7] it was 52.5 µM (active); in [8] it was 86.7 µM (active); in assay [10] it was 98 µM (active).

Take `O=c1[nH]c(=O)[nH]c(=O)[nH]1`: the molecule was called inactive in assay [2], in [3], in assay [4], in assay [5], in [7] and in assay [8]. The molecule was called inactive in assay [9] and in assay [10]. Also, the AC50 in [6] is 61.3 µM (active).

As to `CCC(=O)C(CC(C)N(C)C)(c1ccccc1)c1ccccc1` (stereo unspecified), the AC50 in [2] is 25.1 µM (active); in assay [8] it was 73.6 µM (active); in assay [9], 73.5 µM (active); in assay [10], 75.6 µM (active). Also, the call in assay [3], in assay [4], in [5], in [6] and in [7] was inactive.

For the molecule `Cn1sc(Cl)cc1=O`, the result in [2], in assay [3], in assay [4], in [6] and in [7] was inactive. For the same molecule, the AC50 in assay [5] is 110 µM (active); in assay [8], 104 µM (active); in assay [9], 109 µM (active); in assay [10], 97.3 µM (active).

`C[C@@H]1C[C@@H]([C@H](O)CC2CC(=O)NC(=O)C2)C(=O)[C@@H](C)C1`: the AC50 in assay [2] was 1.19 µM (active); in assay [7] it was 7.46 µM (active); in [8], 0.415 µM (active); in [10] it was 0.564 µM (active). Also, the molecule was called inactive in assay [3], in [4], in [5], in [6] and in assay [9].

Consider `O=C(O)C(F)(F)C(F)(F)C(F)(F)C(F)(F)C(F)(F)C(F)(F)C(F)(F)C(F)(F)C(F)(F)C(F)(F)F`, for which the AC50 is 68.4 µM (active) in assay [2]; 56.7 µM (active) in assay [4]; 60.9 µM (active) in [5]; 68.8 µM (active) in assay [7]; 83.3 µM (active) in [8]; 90.6 µM (active) in assay [9]. Moreover, in assay [10], the AC50 was 66.5 µM (active). For the same molecule, the outcome in [3] and in [6] was inactive.

For `O=C(Nc1ccc2[nH]ccc2c1)c1cc2cc(F)ccc2n1Cc1cccc(F)c1`, the AC50 in assay [2] is 25.4 µM (active); in assay [4] it was 19.7 µM (active); in assay [5], 30.9 µM (active); in assay [6] it was 2.08 µM (active); in assay [7] it was 35.7 µM (active); in [8], 17.2 µM (active). Also, the results for the AC50 in assay [9] and in assay [10] were 27.8 µM (active) and 22 µM (active), respectively. For the same molecule, the molecule was classed as inactive in [3].

Regarding `CC(=O)[O][Hg][c]1ccccc1`, the molecule was classed as inactive in assay [2] and in assay [6]. Besides, the AC50 is 66.6 µM (active) in [3]; 5.17 µM (active) in assay [4]; 3.06 µM (active) in [5]; 28.7 µM (active) in assay [7]; 3.19 µM (active) in assay [8]; 3.55 µM (active) in [9]. In addition, the AC50 in [10] was 1.83 µM (active).

On to `O=C1C2(Cl)C3(Cl)C4(Cl)C(Cl)(Cl)C5(Cl)C3(Cl)C1(Cl)C5(Cl)C24Cl` (stereo unspecified), for which the AC50 in assay [2] was 44.6 µM (active); in assay [7] it was 24.7 µM (active); in [8], 22.5 µM (active); in [9] it was 113 µM (active). In addition, the outcome in assay [3], in assay [4], in assay [5], in assay [6] and in assay [10] was inactive.

Turning to `COc1cc(-c2ccc(N)c(OC)c2)ccc1N`, the AC50 is 58.7 µM (active) in [2]; 28.8 µM (active) in assay [5]; 12.7 µM (active) in assay [6]; 13.8 µM (active) in assay [7]; 56.5 µM (active) in assay [8]; 24.8 µM (active) in [9]. Moreover, in [10], the AC50 was 24.8 µM (active). Also, the call in assay [2], in assay [3], in assay [4], in assay [5], in assay [6] and in [7] was inactive. Moreover, the molecule was classed as inactive in [8], in [9] and in assay [10].

In the case of `CCNc1nc(NC(C)(C)C)nc(SC)n1`, the molecule was classed as inactive in [1].

Turning to `C=CC(=O)OCCCCCC(C)C`, the molecule was called inactive in assay [2], in assay [3], in [4], in assay [5], in [6] and in assay [9]. For the same molecule, the call in assay [10] was inactive. Further, the AC50 is 108 µM (active) in assay [7] and 92.1 µM (active) in assay [8].

For the molecule `Cc1ccccc1N`, the molecule was classed as inactive in [2], in assay [3], in assay [4], in assay [5], in assay [6] and in assay [7]. For the same molecule, the outcome in assay [8], in assay [9] and in [10] was inactive.

As for `CC12CC1(C)C(=O)N(c1cc(Cl)cc(Cl)c1)C2=O` (stereo unspecified), the molecule was classed as inactive in [2], in assay [3], in assay [4], in assay [5], in [6] and in assay [7]. For the same molecule, the molecule was classed as inactive in [8], in [9] and in [10].

In the case of `CC(C)(C)CC(C)(C)c1ccc(O)cc1`, the AC50 in [2] is 161 µM (active); in assay [3], 52.3 µM (active); in assay [5], 49.6 µM (active); in [6], 25.3 µM (active); in [7], 32 µM (active); in [8] it was 43.4 µM (active). Further, the molecule was classed as inactive in [4], in assay [9] and in assay [10].

As to `CCN1CCC2(CC1)COc1cc3c(cc12)N(C(=O)c1ccc(-c2ccc(-c4nnc(C)o4)cc2C)cc1)CC3`, the outcome in assay [2], in [3], in [4], in [6] and in [7] was inactive. Further, the AC50 in [5] is 13.2 µM (active); in assay [8], 9.88 µM (active); in assay [9], 41.7 µM (active); in assay [10], 6.34 µM (active).

Usually AC50 stands for the concentration giving half of the maximal activity seen.
